Screening results (PubChem BioAssay)
A selection: hits, their analogues and other compounds. The true share with any hit is near 0.99%.
AmpC no deterg = inhibitors of E. coli AmpC beta-lactamase without detergent | AmpC nitrocefin hydrolysis, absorbance 480 nm, 0.0001% Triton | Potency, µM (top dose mostly 57.1 µM), without a hit: at the top dose activity change, negative = inhibition, hits mostly inhibitors | actives 0.52% (n = 330,000) | P00811;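 further: plate controls were no compound for no effect and no enzyme for full effect; nearly all actives have a fitted effect of over 20% in size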
Target sequence (P00811 whole entry, looked up): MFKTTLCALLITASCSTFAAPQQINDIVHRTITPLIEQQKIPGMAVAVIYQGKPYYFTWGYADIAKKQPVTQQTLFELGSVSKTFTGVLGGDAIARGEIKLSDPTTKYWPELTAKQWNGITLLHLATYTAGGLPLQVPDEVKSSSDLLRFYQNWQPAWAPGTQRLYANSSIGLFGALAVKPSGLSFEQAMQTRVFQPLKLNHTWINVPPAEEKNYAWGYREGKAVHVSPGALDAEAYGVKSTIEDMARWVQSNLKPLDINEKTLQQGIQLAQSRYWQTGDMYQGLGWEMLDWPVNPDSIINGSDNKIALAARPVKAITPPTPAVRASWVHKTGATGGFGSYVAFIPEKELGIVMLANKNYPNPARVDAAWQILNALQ
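20 mM phosphate pH 7.0 + 0.01% (detergent screen) or 0.0001% Triton X-100; 5.3 nM AmpC reagent; cpd preinc 15 min RT; nitrocefin (800 uM stock) to start; A480 q20 s × 4 min; Activity was normalised to no-enzyme and no-compound control wells.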
SARS PLP yeast = blocks SARS-CoV papain-like protease in a yeast assay; S. cerevisiae expressing SARS-CoV PLpro, growth rescue; Potency, µM (highest dose often 32.9 µM), without a hit: at the top dose activity, positive = growth rescue, usual class: activators; actives 0.19% (n = 330,000); AID 485353; calls by dose curve; further: 0% is about no effect; nearly all actives have a fitted effect of over 55% in size
AMA1 RON2 block = AMA1-RON2 (P. falciparum) interaction inhibition. AlphaScreen AMA1-biotinylated RON2 peptide binding. Potency, µM (highest dose often 58.2 µM), inactives show top-dose activity change, negative = inhibition, most hits filed as inhibitors. actives 0.2% (n = 360,000);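 further: 0% = vehicle wells and -100% = peptide control; nearly all actives have a fitted effect of over 45% in size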
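AMA1 (3D7) with his tag at 25 nM final met compounds first, then biotinylated RON2 peptide at 25 nM; detection used donor plus acceptor beads, 10 µg/mL apiece, read by AlphaScreen after 30 min at room temperature.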
NS1 inh = blocks influenza NS1 protein function. Potency, µM (doses to about 46.1 µM), inactives show top-dose activity, positive = more growth. actives 0.4% (n = 270,000). AID 2326; calls by dose curve; further: actives are rising curves; nearly all actives have a fitted effect of over 50% in size
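Recovery from NS1-induced slow growth read by OD600 in budding yeast switched to galactose assay medium (pH 6.0, -URA) at 1:100 dilution. Compound 23 nl per well; the matching strain lacking NS1 serves as control.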
AmpC detergent = AmpC beta-lactamase inhibition with detergent present. AmpC hydrolysis of nitrocefin, absorbance 480 nm, 0.01% Triton. P00811. Potency, µM (top dose mostly 114 µM), inactives show top-dose activity change, negative = inhibition, actives largely listed as inhibitors. AID 485294. actives 0.041% (n = 370,000);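 further: 0% = no-compound wells and -100% = no-enzyme wells; nearly all actives have a fitted effect of over 25% in size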
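20 mM phosphate pH 7.0 + 0.01% (detergent screen) or 0.0001% Triton X-100; 5.3 nM AmpC reagent; cpd preinc 15 min RT; nitrocefin (800 uM stock) to start; A480 q20 s × 4 min; Activity was normalised to no-enzyme and no-compound control wells.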
Numbers without * were called inactive; u = inconclusive; x = no result shown; [ ] = another dose, or the depositor's remark. Unless noted, the call rests on the fitted dose curve; in most records, active means well fitted curve in the direction sought with a large enough effect; inconclusive means small, poorly fitted or top-dose-only effect, or another doubt; inactive means no such curve, though single readings can be large; an effect the other way counts as inactive or inconclusive. Potency means the concentration at half of the fitted maximal effect.

SMILES | AmpC no deterg | SARS PLP yeast | AMA1 RON2 block | NS1 inh | AmpC detergent
CC1(C)S[C@@H]2[C@H](NC(=O)[C@H](N)c3ccccc3)C(=O)N2[C@H]1C(=O)OC1OC(=O)c2ccccc21 (stereo not given in full) | 0.22µM* | x | 105% | x | 63µM*
O=c1nc(Nc2cccc(Cl)c2)oc2cc(Cl)oc(=O)c12 | 10µM* | 1% | 10% | 6% | -1%
CC(NC(=O)C1CCCN(S(=O)(=O)c2cnc[nH]2)C1)c1ccccc1 (stereo not given) | -12% | 3% | -3% | 4% | u
O=C(O)c1cc(O)c2c(c1)[C@@H]([C@H]1c3cc(C(=O)O)cc(O)c3C(=O)c3c(O[C@@H]4O[C@H](CO)[C@@H](O)[C@H](O)[C@H]4O)cccc31)c1cccc(O[C@@H]3O[C@H](CO)[C@@H](O)[C@H](O)[C@H]3O)c1C2=O | 1.3µM* | -1% | 1.4µM* | x | x
CC(C)c1ccc(OCC(=O)Nc2ccc(S(=O)(=O)Nc3ncccn3)cc2)cc1 | x | x | x | x | 9%
CCN(C(=O)c1sc2nc3n(c(=O)c2c1C)CCCC3)c1ccccc1F | x | x | x | x | -1%
CCOC(=O)C1CCN(C(=O)CN(c2cc(OC)ccc2OC)S(=O)(=O)c2ccccc2)CC1 | 92% | -2% | -8% | -10% | u
CCCCOc1ccc(-c2nnn(CC(=O)NCCc3c[nH]c4ccccc34)n2)cc1 | 0.28µM* | -1% | -2% | 16% | 0%
O=C1NC(=S)N(c2ccc(F)cc2)C(=O)/C1=C/c1ccco1 | 18µM* | -1% | x | u | 50µM*
Cc1cccc(C(=O)Nc2cccc(C(=O)OCc3cc(=O)n4c5c(sc4n3)CCCC5)c2)c1 | x | x | x | x | 15%
Cc1sc(-n2c(C)cc(/C=C3\SC(=S)NC3=O)c2C)c(C#N)c1C | 14µM* | -9% | 36% | -23% | -6%
CCNC(=O)CC1C(=O)N(c2ccc(F)cc2)C(=S)N1CCc1ccncc1 (stereo not given) | 13% | -6% | 32µM* | x | 2%
CC1CCc2cc(F)ccc2N1S(=O)(=O)c1ccc(Cl)nc1 (stereo not given) | -17% | -14% | 6% | -6% | -13%
CC(C)Cc1ccc(S(=O)(=O)N2CCC(c3ccncc3)CC2)cc1 | x | x | x | x | 7%
CC(=O)c1cccc(NC(=O)C2=CC(c3ccc4c(c3)OCO4)=NS(=O)(=O)N2C)c1 | 10µM* | -5% | -10% | 9% | -5%
CCc1nc(Nc2ccc(N3CCN(C(C)=O)CC3)cc2)c2oc3ccccc3c2n1 | 183% | -6% | -12% | -42% | 35µM*
O=C(Nc1cc(Sc2ccccn2)cc([N+](=O)[O-])c1)c1ccc(Cl)cc1 | 32µM* | 7% | -21% | 4% | -2%
Oc1c(CN2CCCCC2)cc(COCc2ccccc2)c2cccnc12 | 2% | 5% | -61% | -84% | u
O[C@@H](c1cc([C@@]23C[C@H]4CC[C@@H]2C[C@H](C4)C3)nc2c(Cl)cc(Cl)cc12)C1CCCCN1 (stereo not given in full) | x | x | x | -3% | x
COc1ccc(Cl)cc1NC(=O)NCCc1c(C)nn(C)c1C | x | x | x | x | 11%
Cc1ccccc1CN1CCN(C(=O)c2cccc3ccccc23)CC1 | 48% | 2% | 25µM* | -31% | -14%
O=C(NCCO)c1ccc(-c2nnc(Nc3ccc(OC(F)(F)Cl)cc3)c3ccccc23)cc1 | x | x | x | x | 0%
COC(=O)C1=C(C(=O)OC)SC2(S1)C(C(=O)OC)=C(C(=O)OC)SC1=C2c2cc(C)cc(C)c2NC1(C)C | x | x | u | 9% | 1%
COc1ccc(NC(=O)CCS(=O)(=O)c2cc3c(cc2C)NC(=O)CO3)cc1Cl | x | x | x | x | 20%
Cc1c(Cl)cccc1-n1ncc(C(=O)NCc2cccs2)c1C1CCN(C(=O)OC(C)(C)C)CC1 | x | x | x | x | -3%
SMILES | AmpC no deterg | SARS PLP yeast | AMA1 RON2 block | NS1 inh | AmpC detergent
O=C1CC(CC(=O)N/N=C/c2ccccc2[N+](=O)[O-])=NN1 | -21% | 24% | 46% | 6.3µM* | u
COC1=C(OC)C(=O)c2ccccc2C1=O | x | x | x | -20% | x
CCOCCOC(=O)c1[nH]c2c(c1C)C(=O)CC(c1ccc(N(C)C)cc1)C2 (stereo not given) | 8% | -3% | u | -12% | -16%
COc1ccc(CN2CCN(Cc3ccco3)CC2)cc1OC | -9% | u | 18µM* | -4% | -15%
O=C(O)CCc1ccc(S(=O)(=O)Nc2ccccc2C(=O)NCCc2ccccc2)cc1 | -8% | -6% | -6% | 11% | 0%
C/C(=N\NC(=S)Nc1ccc(F)cc1)c1ccc2c(c1)OCCO2 | 20µM* | -15% | 24% | 18% | -6%
CCN(CC)c1ccc(Nc2nc(N3CCOCC3)c3ccccc3n2)cc1 | -10% | -18% | 24µM* | -7% | 0%
